Marburg entry inh – blocks Marburg virus binding to or entry into cells; Marburg virus pseudotyped entry inhibition, cell reporter; Potency, µM (series often up to 37.8 µM), without a hit: top-dose activity change, negative = inhibition, usual class: inhibitors; actives 1.8% (n = 300,000); AID 540276; calls by dose curve; tested in HEK293 cells; also: potency is read from the fitted curve at half-maximal effect; % is scaled to controls: 0 for no effect and ±100 for the full control effect
Vaccinia mCherry – vaccinia inhibition (mCherry reporter) | Vaccinia virus mCherry reporter infection, fluorescence | Potency, µM (titrated, usually from 36.5 µM), inactives show top-dose activity change, negative = inhibition, usual class: inhibitors | actives 0.63% (n = 310,000) | AID 720579; calls by dose curve; tested in A549 cells; also: potency is read from the fitted curve at half-maximal effect; % is scaled to controls: 0 for no effect and ±100 for the full control effect; nearly all actives have a fitted effect of over 35% in size
VACV Venus inh – inhibitors of vaccinia virus (Venus reporter); Vaccinia virus Venus reporter expression, fluorescence; Potency, µM (titrated, usually from 36.5 µM), without a hit: at the top dose activity change, negative = inhibition, usual class: inhibitors; actives 0.46% (n = 330,000); calls by dose curve; tested in A549 cells; also: potency is read from the fitted curve at half-maximal effect; % is scaled to controls: 0 for no effect and ±100 for the full control effect; nearly all actives have a fitted effect of over 30% in size
Cycloheximide cs – counter-screen for Shiga toxin inhibitors: cycloheximide protein synthesis inhibition; cell reporter, cycloheximide protein synthesis inhibition counterscreen; max response, %; actives 12% (n = 300,000); in the data active = max response mostly above about 13%, no sharp cut-off; inactive = mostly below about 14%; also: read at 38.3 µM for the half of the compounds with a filed dose; 0% is about no effect
LASV entry inh – blocks Lassa virus binding to or entry into cells; Lassa virus pseudotype entry inhibition, cell reporter; Potency, µM (titrated, usually from 37.9 µM), for the others: at the top dose activity change, negative = inhibition, most hits filed as inhibitors; actives 1.2% (n = 300,000); AID 540256; calls by dose curve; tested in HEK293 cells; also: potency is read from the fitted curve at half-maximal effect; % is scaled to controls: 0 for no effect and ±100 for the full control effect; nearly all actives have a fitted effect of over 50% in size
Shiga inhibitor – inhibitors of Shiga toxin in Vero cells | Vero cells, Shiga toxin protein synthesis inhibition reporter | inhibition, % at 38.7 µM | actives 9.2% (n = 290,000) | AID 2315; in the data active = inhibition mostly above about 28%, no sharp cut-off; inactive = mostly below about 43%; also: 0% is about no effect
* hit, by the source's call; i = inactive; ? = inconclusive; / = no result given; [ ] = dose if it differs, or a comment. Only a selection was taken, and hits are over-represented in it overall.

SMILES	Marburg entry inh	Vaccinia mCherry	VACV Venus inh	Cycloheximide cs	LASV entry inh	Shiga inhibitor
COCCCn1c(=O)cc(C)[nH]c1=S	/	/	/	-1.5	/	-12.2
Nc1ccc(/C=C/c2ccnc3ccccc23)cc1	/	-19.9%	-13.9%	/	/	/
Nc1nc2c(C(=O)N3CCOCC3)nnn2c2ccccc12	-11.6%[46.1 µM]	i	-2.2%	21.4*	-20.9%	60.4*
COc1cccc(NC(=O)c2ccccc2OCC(=O)Nc2ccc(Br)cc2)c1	/	-10.2%	-13.0%	/	/	/
S=C(NCCc1ccccn1)Nc1ccc(Cl)cc1Cl	10.1%[46.1 µM]	i	-14.4%	14.3*	-0.8%	41.9
Cc1csc(NC(=O)c2cc3c(s2)CCC3)n1	12.6µM*	/	-5.3%	64.4*	?	86.2*
COc1ccc2nc(NC(=O)c3ccc(F)cc3)sc2c1	?	i	-8.2%	26.8*	-0.9%[46.1 µM]	/
CCCCCCCCCn1c2c(c(=N)c3c1CCC3)CCCC2	?	?	?	-7.8	4.11µM*	-53.2
Cc1ccnc(NC(=O)c2cnc(Cl)c(Cl)c2)c1	?	-13.4%	-0.2%	32.5*	28.4%[46.1 µM]	116.3*
COc1cc(NC(=O)c2ccccc2)ccc1NC(=O)c1cc2ccccc2o1	?	-24.0%	-7.9%	2.9	9.9%[46.1 µM]	0.6
Cc1cccc(C)c1OCc1cc(C(=O)N2CCCCCCC2)no1	?	?	-19.7%	42.9*	?	48.6*
O=C(O)c1cc(NC(=O)c2cccc(F)c2)cc(NC(=O)c2cccc(F)c2)c1	-1.8%	i	-9.0%	0.3	7.8%	-10.6
Cc1c(C(=O)O)sc(S(=O)(=O)N2CCN(C(=O)Cc3ccc(F)cc3)CC2)c1C(=O)O	?	i	-6.7%	/	10.9%	/
Cc1ccc(-c2nnc(N(C)C(=O)c3cccnc3)s2)cc1	-7.5%	-26.1%	-24.0%	33.8*	-5.8%	77.3
COc1ccc(/C=C/C(=O)Nc2ccc(Cl)cc2Cl)cc1	/	-9.4%	4.5%	/	-0.2%[46.1 µM]	/
C/C(=N\NC(=O)c1c[nH]c2ccccc12)c1ccc(C)o1	?	/	/	2.9	-7.2%	12.3
O=C(Nc1ccccc1)c1cc2n(n1)C(C(F)(F)F)CC(C1CC1)N2 (centres undefined)	0.0%	/	/	36.3*	22.3%	58.5*
Cc1cc(N)n(-c2nc3ccccc3s2)n1	-23.4%	/	/	-3.8	4.5%	8.9
CCCN(c1ccc(C(C)C)cc1)S(=O)(=O)c1ccc2c(c1)oc(=O)n2CC(=O)OCC	3.2%[46.1 µM]	-2.4%	-9.9%	/	-15.8%[46.1 µM]	/
NS(=O)(=O)c1ccc(S(=O)(=O)N2CCN(c3nc(-c4ccccc4)nc4ccccc34)CC2)cc1	/	-18.8%	?	/	/	/
COc1ccc(CNc2ccc([N+](=O)[O-])cn2)cc1	?	-1.9%	-10.5%	28.0*	?	59.1*
COc1cccc(OCc2cc(C(=O)N(C)CCOc3ccc(C)cc3)no2)c1	/	/	/	68.3*	/	75.4*
Cc1c(-c2ccc(/C=N/NC(=O)C(=O)Nc3ccccc3F)o2)cccc1[N+](=O)[O-]	/	/	/	-2.5	/	11.4
COc1cc(/C=N/Nc2ccc(F)cc2F)cc(OC)c1OC	2.0%	-20.3%	-6.8%	9.2	-4.7%	38.6
CCc1cccc(NC(=O)Nc2ccc3c(c2)OCO3)c1	?	-28.5%	?	28.7*	-28.0%[46.1 µM]	46.6*
SMILES	Marburg entry inh	Vaccinia mCherry	VACV Venus inh	Cycloheximide cs	LASV entry inh	Shiga inhibitor
CC1CCN(C(=O)COc2ncnc3ccccc23)CC1	14.2%[46.1 µM]	i	-4.5%	23.0	7.6%	37.3*
COC(=O)C[C@H]1SC(=O)NC1=O	-0.3%	/	/	/	/	/
CCOC(=O)c1nc2sc3c(c2c(=O)n1C(C)C(=O)OCC)CCCC3 (centres undefined)	0.6%[46.1 µM]	i	-7.0%	8.0	28.5%[46.1 µM]	-5.5
Cc1ccc(C(c2c(C)nn(-c3ccccc3)c2N)c2c(C)nn(-c3ccccc3)c2N)cc1	?	-15.3%	-4.6%	-3.6	-4.4%	-7.1
COc1ccc(-n2cnc3cc(C(=O)N4CCOCC4)ccc32)cc1	/	-11.7%[7.34 µM]	-8.0%[7.34 µM]	55.7*	/	45.3*
CCC1CCCCN1C(=O)CSc1nnc(-c2ccc(OC)cc2)o1 (centres undefined)	-1.8%	-14.9%	-12.9%	1.4	-9.6%	-13.7
CC1(C)Cc2c(sc(NC(=O)C(=O)NCCCN3CCOCC3)c2C#N)CO1	/	/	/	4.1	/	-10.2
C=CC[C@@H]1C=C(C(=O)OC)N(C(=O)C(F)(F)F)[C@@H](c2ccccc2Br)[C@@H]1C	9.1%[14.2 µM]	/	/	/	/	/
O=C(/C(=C\c1ccccc1)c1nc2ccccc2[nH]1)c1ccc(Cl)cc1	?	-13.3%	-28.5%	18.9*	?	21.0*
CS(=O)(=O)CCNCc1nc(-c2ccc3ncnc(Nc4ccc(OCc5cccc(F)c5)c(Cl)c4)c3c2)cs1	/	/	/	-4.9	/	26.2
CCOc1ccccc1NC(=O)NC(CC)c1c(-n2cccc2)sc2c1CCN(C)C2 (centres undefined)	/	-18.3%	-17.9%	/	-24.7%[46.1 µM]	/
Cc1nn(-c2ccc(N3CCCCC3)nn2)c(C)c1CCC(=O)Nc1cc(F)ccc1F	?	-13.9%	-5.7%	47.6*	?	45.4*
O=C(Nn1cnc2ccccc2c1=O)c1ccccc1[N+](=O)[O-]	4.1%[46.1 µM]	-0.3%	-3.9%	23.7	-15.6%	22.4
CC(C)(C)[C@@H]1C=C(C(N)=O)O[C@H](OCc2ccc(CO)cc2)C1	/	-3.5%	-15.5%	-3.7	/	-1.7
CC(=O)NCCc1nc2cc(NC(=O)Nc3ccccc3)ccc2n1C	/	/	/	1.1	/	3.8
CC(=O)c1ccc2c(c1)N(C)c1ccccc1S2	?	-12.2%	-15.8%	15.2*	6.5%	15.4*
CC(C)C(=O)Nc1ccc(NC(=O)c2ccc([N+](=O)[O-])cc2Cl)cc1	?	-16.9%	-25.1%	-1.0	-9.6%	-2.0
CCOc1ccc2nc(SCC(=O)NCc3ccc(OC)cc3)[nH]c2c1	/	/	/	21.2	/	63.4*
Cc1ccc(OC(=O)c2cccc(S(=O)(=O)N(C)C)c2)c(-n2nc3ccccc3n2)c1	3.8%[46.1 µM]	/	-11.2%	63.8*	11.6%	72.6*
Cc1csc(SCC(=O)Nc2nccs2)n1	?	-16.4%	-5.8%	/	15.9%	/
CCOC(=O)c1c(N)sc2c1CCC1C(=O)N(C3CCCCC3)C(=O)C21 (centres undefined)	-23.8%	-15.6%	-14.6%	32.2*	6.7%	48.6
CC(C)(C)N(Cc1ccccc1)C(=O)COC(=O)c1ccc(S(=O)(=O)N2CCOCC2)cc1	-4.8%	-11.2%	2.9%	/	-0.4%	/
CC(=O)Nc1cccc(/C(C)=N/NC(=O)c2cccs2)c1	?	-1.1%	-10.8%	56.5*	11.0%[46.1 µM]	45.8*
COc1ccc(NS(=O)(=O)c2ccc(N/N=C(\C)c3ccncc3)c([N+](=O)[O-])c2)cc1	6.31µM*	?	?	-5.3	11.6µM*	-9.8
c1coc(CNc2c3c(nc4ncnn24)CCCC3)c1	-7.7%[46.1 µM]	i	-3.2%	9.2	7.1%	10.3
COc1ccc(C(=O)c2ccc(OC)cc2OC)cc1	?	i	-14.2%	6.8	?	23.6
Nc1nonc1-c1nc2ccccc2n1CC(=O)Nc1cccc(C(F)(F)F)c1	?	-11.9%	-7.7%	/	-27.3%[46.1 µM]	/
COc1ccc(NC(=S)NC(=O)/C=C/c2ccco2)cc1	-23.7%[46.1 µM]	-17.2%	-7.7%	43.3*	-17.8%	100.8*
O=C(O)CN(c1ccccc1[N+](=O)[O-])S(=O)(=O)c1ccccc1	-4.3%[46.1 µM]	7.0%	2.2%	1.2	6.0%	-9.4
O=C(COC(=O)c1ccccc1NC(=O)C1CC1)c1ccc2c(c1)OCCO2	-4.0%	/	/	53.7*	/	75.3*

Compound activity from PubChem.
